# From PubChem BioAssay (NCATS)
# Values joined by “and” are separate entries in the source; they are usually repeats but may differ in a detail not shown here. Equal entries are not always repeated. Results filed as inconclusive are left out. A call without a number means that no potency is given here. Where a structure was tested more than once in an assay, its records may differ in their call. Active and inactive are the calls of the source. Unless noted, calls follow the shape of the full dose curve.
# Columns and labels:
# [1] = molecular target: Glucocorticoid receptor (Homo sapiens) (UniProt P04150); experiment: qHTS assay for small molecule agonists of glucocorticoid receptor signaling (AID 588532; active = well fitted curve in the direction sought with a large enough effect in the signal ratio, with a control signal flat; the % refers to the signal ratio); conditions: HeLa MMTV-bla, beta-lactamase ratio, agonist, 18 h; stronger effect = higher value; percent of dexamethasone control, DMSO zero
# Method in brief: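 Agonist-mode qHTS: GRE-driven beta-lactamase in HeLa cells exposed 18 h to titrated compounds (up to 92 uM), then CCF4 ratio read after 2 h at RT; Hill-fitted EC50, efficacy relative to 0.1 uM dexamethasone.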
# [2] = qHTS assay for small molecule antagonists of peroxisome proliferator-activated receptor delta signaling (AID 588535; active = well fitted inhibition curve with a large enough effect in the signal ratio, with a control signal flat, not every such curve was filed as active; the % refers to the signal ratio; also: potency is read from the fitted curve at half-maximal effect;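 as to max response: cells co-treated with a PPAR-delta agonist as stimulator during compound exposure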); conditions: HEK293T PPARd-UAS-bla, beta-lactamase FRET ratio, 18 h; 460 nm channel
# Method in brief: (§1)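 Cell-based beta-lactamase assay in antagonist mode: 4000 HEK293T PPAR-delta-UAS-bla cells per well, 5 hr preincubation then 18 hr compound incubation at 37 C. IC50 obtained by Hill equation fitting.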
# [3] = molecular target: Peroxisome proliferator-activated receptor delta (Homo sapiens) (UniProt Q03181); experiment: as above; conditions: HEK293T PPARd-UAS-bla, beta-lactamase FRET ratio, 18 h; series mostly up to 76.7 µM
# Method in brief: as §1
# [4] = molecular target: Peroxisome proliferator-activated receptor gamma (Homo sapiens) (UniProt P37231); experiment: qHTS assay for small molecule agonists of peroxisome proliferator-activated receptor gamma signaling (AID 588536; active = well fitted curve in the direction sought with a large enough effect in the signal ratio, with a control signal flat, not every such curve was filed as active; the % refers to the signal ratio); conditions: HEK293 PPARg-UAS-bla, beta-lactamase ratio, 16 h, percent of rosiglitazone response, DMSO as zero; series mostly up to 76.7 µM
# Method in brief: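 HEK293 UAS-bla reporter line, 1% charcoal/dextran FBS; titration, 16 h, 37 C; CCF4 loading 2 h RT; fluorescence 460/530 nm. Normalized to rosiglitazone 2 uM = 100%, DMSO = 0%.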
# [5] = molecular target: Vitamin D3 receptor (Homo sapiens) (UniProt P11473); experiment: qHTS assay for small molecule antagonists of vitamin D receptor signaling (AID 588541); conditions: HEK293T VDR-UAS-bla, beta-lactamase ratio, antagonist mode; series mostly up to 76.7 µM;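 also: receptor activated by calcitriol during compound treatment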
# Method in brief: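 Antagonist-mode beta-lactamase reporter assay: HEK293T VDR-UAS-bla cells were exposed to titrated compound alongside 1-alpha,25-dihydroxyvitamin D3 at 3 nM final for 16 h. Values were normalized to the 50 nM agonist control and DMSO basal, with IC50 and efficacy from Hill equation fits.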
# [6] = molecular target: Vitamin D3 receptor (Homo sapiens) (UniProt P11473); experiment: qHTS assay for small molecule agonists of vitamin D receptor signaling (AID 588543); conditions: HEK293T VDR-UAS-bla, beta-lactamase ratio, 16 h; series mostly up to 76.8 µM
# Method in brief: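 qHTS in agonist mode: compound titrations stimulate a VDR-driven β-lactamase reporter in HEK293T cells over 16 h at 37 °C. Response normalized to 50 nM 1α,25-dihydroxyvitamin D3 = 100%, DMSO = 0%; Hill fitting gives EC50 and maximal response.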
# [7] = qHTS assay for small molecule agonists of retinoid X receptor alpha signaling (AID 588544); conditions: HEK293T RXRa-UAS-bla, beta-lactamase reporter, 18 h; 530 nm emission
# [8] = molecular target: Retinoic acid receptor RXR-alpha (Homo sapiens) (UniProt P19793); experiment: as above; conditions: HEK293T RXRa-UAS-bla, beta-lactamase reporter, 18 h; series mostly up to 76.7 µM
# [9] = molecular target: Glucocorticoid receptor (Homo sapiens) (UniProt P04150); experiment: qHTS assay for small molecule antagonists of glucocorticoid receptor signaling (AID 588533; active = well fitted inhibition curve with a large enough effect in the signal ratio, with a control signal flat, not every such curve was filed as active; the % refers to the signal ratio;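 also: cells stimulated with 2 nM dexamethasone as agonist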; also: potency is read from the fitted curve at half-maximal effect); conditions: HeLa MMTV-bla, GRE beta-lactamase ratio, antagonist mode, 18 h; series mostly up to 76.8 µM
# Method in brief: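 Antagonist-mode qHTS: compound titrations added to GRE-bla HeLa cells, then dexamethasone 2 nM final; 18 h, 37 C. CCF4 FRET fluorescence normalized to dexamethasone and DMSO; IC50 from Hill fit.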
# [10] = molecular target: Peroxisome proliferator-activated receptor gamma (Homo sapiens) (UniProt P37231); experiment: qHTS assay for small molecule antagonists of peroxisome proliferator-activated receptor gamma signaling (AID 588537; active = well fitted inhibition curve with a large enough effect in the signal ratio, with a control signal flat, not every such curve was filed as active; the % refers to the signal ratio; also: potency is read from the fitted curve at half-maximal effect); conditions: HEK293 PPARg-UAS-bla, beta-lactamase ratio, antagonist mode; series mostly up to 76.8 µM
# Method in brief: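 Inhibitors of agonist-stimulated UAS-bla reporter activity were sought in HEK293 cells; rosiglitazone (50 nM) defined full signal and DMSO baseline. Curves fitted to Hill model gave IC50 and efficacy.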
# Retinoic acid receptor RXR-alpha (Homo sapiens), sequence (P19793 whole entry, looked up): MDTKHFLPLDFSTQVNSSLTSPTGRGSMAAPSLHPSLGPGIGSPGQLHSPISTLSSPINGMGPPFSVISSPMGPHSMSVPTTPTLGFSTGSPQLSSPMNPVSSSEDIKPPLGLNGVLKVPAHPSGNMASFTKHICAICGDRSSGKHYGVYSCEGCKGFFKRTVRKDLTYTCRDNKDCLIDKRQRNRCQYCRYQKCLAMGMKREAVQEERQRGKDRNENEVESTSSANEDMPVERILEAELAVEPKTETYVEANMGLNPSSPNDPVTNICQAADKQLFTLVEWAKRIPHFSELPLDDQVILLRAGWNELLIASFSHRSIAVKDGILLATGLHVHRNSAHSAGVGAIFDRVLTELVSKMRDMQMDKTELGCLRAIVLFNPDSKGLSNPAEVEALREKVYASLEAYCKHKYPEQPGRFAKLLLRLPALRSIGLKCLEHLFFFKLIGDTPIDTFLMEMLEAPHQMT
# Peroxisome proliferator-activated receptor delta (Homo sapiens), sequence (Q03181 whole entry, looked up): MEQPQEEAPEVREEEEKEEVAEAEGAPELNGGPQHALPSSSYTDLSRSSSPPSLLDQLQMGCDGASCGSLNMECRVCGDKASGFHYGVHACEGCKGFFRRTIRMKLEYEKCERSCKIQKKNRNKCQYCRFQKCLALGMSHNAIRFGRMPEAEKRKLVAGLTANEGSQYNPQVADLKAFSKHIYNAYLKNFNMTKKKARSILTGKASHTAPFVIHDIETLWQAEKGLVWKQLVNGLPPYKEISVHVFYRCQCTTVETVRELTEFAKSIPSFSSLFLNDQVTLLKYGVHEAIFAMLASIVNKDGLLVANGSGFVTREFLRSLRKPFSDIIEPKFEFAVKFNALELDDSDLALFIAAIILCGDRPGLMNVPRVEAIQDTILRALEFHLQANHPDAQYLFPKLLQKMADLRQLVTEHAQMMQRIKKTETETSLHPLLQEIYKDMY
Structure (SMILES),activation [1],max response [2],Potency [3],outcome [4],outcome [5],outcome [6],max response [7],outcome [8],Potency [9],Potency [10]
O=c1cc(-c2ccccc2)oc2ccccc12,-9.59% (inactive) and -14.8% (inactive),43.6%,inactive,inactive,inactive,inactive,18.8%,inactive,–,–
C=CCCCCCCCCC(=O)O,-3.95% (inactive),–,–,inactive,inactive,inactive,-10%,inactive,inactive,–
O=C(O)c1ccccc1Nc1cccc(C(F)(F)F)c1,-19% (inactive),–,–,inactive,inactive,inactive,–,–,inactive,–
Nc1ccc([N+](=O)[O-])cc1O,-6.1% (inactive) and -0.626% (inactive),4.75% and -17.9%,inactive,–,inactive,inactive,5.77%,inactive,–,–
Nc1nc2ccc([N+](=O)[O-])cc2s1,–,42.6%,inactive,inactive,inactive,inactive,–,–,–,–
CN1CCC[C@H]1c1cccnc1,–,–,–,inactive,inactive,inactive,–,–,–,inactive
N=C1N=C(N)c2cc3ccccc3cc21,0.184% (inactive),–,–,–,inactive,inactive,12.6%,inactive,–,–
c1cnc2c(c1)ccc1cccnc12,–,-78.3%,17.8 µM (active),–,–,inactive,–,–,–,–
CC1(C)S[C@@H]2[C@H](NC(=O)[C@H](N)c3ccccc3)C(=O)N2[C@H]1C(=O)O,–,–,–,inactive,–,–,-24.6%,inactive,–,–
COc1cc(/C=C/C(=O)CC(=O)/C=C/c2ccc(O)c(OC)c2)ccc1O,-12.9% (inactive),–,–,–,–,–,–,–,–,–
CC(C)NCC(O)COc1cccc2ccccc12 (configuration not stated),–,-13.8% and 28.5%,inactive,inactive,inactive,inactive,16.9% and 0.479%,inactive,–,inactive
CCCCCCCCCCCCCCCCCC(=O)O,–,–,–,inactive,–,–,13.3% and -12.8% and -7.59%,inactive,–,inactive
Nc1ccc(O)c(C(=O)O)c1,1.83% (inactive) and -3.75% (inactive),9.11%,inactive,inactive,inactive,inactive,-5.65% and -3.05%,inactive,inactive,inactive
O=C1CN(/N=C/c2ccc([N+](=O)[O-])o2)C(=O)N1,2.61% (inactive),–,–,–,inactive,inactive,–,–,inactive,–
S=c1[nH]c2ccccc2s1,-4.66% (inactive) and -1.91% (inactive),9.56%,inactive,–,inactive,inactive,-3.92%,inactive,inactive,inactive
C#C[C@]1(O)CC[C@H]2[C@@H]3CCc4cc(O)ccc4[C@H]3CC[C@@]21C,-1.88% (inactive),-35.1% and -42.8%,inactive,–,–,–,–,–,10 µM (active) and 12.6 µM (active),–

Structure (SMILES),activation [1],max response [2],Potency [3],outcome [4],outcome [5],outcome [6],max response [7],outcome [8],Potency [9],Potency [10]
c1ccc2sc(SSc3nc4ccccc4s3)nc2c1,0.623% (inactive) and -1.23% (inactive),2.19%,inactive,inactive,inactive,inactive,3.36% and -4.21%,inactive,inactive,inactive
CCCOC(=O)c1ccc(O)cc1,-2.28% (inactive) and -1.56% (inactive),7.9% and -17%,inactive,inactive,inactive,inactive,-11.1% and -2.66% and -11%,inactive,inactive,inactive and 35.5 µM (active)
O=C(OCc1ccccc1)c1ccccc1,-9.71% (inactive),18.5%,inactive,inactive,inactive,inactive,2.86%,inactive,inactive,inactive
CN(C)CCC(c1ccc(Cl)cc1)c1ccccn1 (configuration not stated),0.717% (inactive),–,–,inactive,–,–,8.67%,inactive,inactive,–
CC(C)OC(=O)c1cc(C(=O)OC(C)C)cc([N+](=O)[O-])c1,-0.933% (inactive),31.8%,inactive,–,inactive,inactive,–,–,inactive,–
O=C(O)/C=C\C(=O)O,-2.26% (inactive),-10.6%,inactive,–,inactive,inactive,-5.8%,inactive,inactive,–
O=C(O)[C@H](O)[C@@H](O)[C@H](O)[C@H](O)CO,–,8.66%,inactive,inactive,inactive,inactive,-12.4%,inactive,–,inactive
O=C(O)c1cc(O)c(O)c(O)c1,2.04% (inactive),19.5%,inactive,inactive,inactive,inactive,4.26%,inactive,–,inactive
CCCCCCCCCCCCCCCC(=O)OC(C)C,–,-23.5%,inactive,–,inactive,inactive,0.385%,inactive,–,–
O=C(Nc1ccccc1)c1cc([N+](=O)[O-])ccc1Cl,-2.03% (inactive),15.1%,inactive,–,–,–,–,–,inactive,–
Nc1cc(-c2ccncc2)c[nH]c1=O,-4.52% (inactive),50.9%,inactive,inactive,inactive,inactive,3.04%,inactive,inactive,inactive
NCCO,1.21% (inactive),–,–,–,–,–,-11.3%,inactive,inactive,–
Nc1ccc(O)c([N+](=O)[O-])c1,3.32% (inactive),41.6% and 11.8%,inactive,–,inactive,inactive,-11.3%,inactive,inactive,inactive
COc1cc(CNC(=O)CCCC/C=C/C(C)C)ccc1O,-1.19% (inactive) and -3.69% (inactive),7.93% and 37.4%,inactive,–,inactive,inactive,3.03% and 16.9%,inactive,inactive,inactive
Oc1ccccc1O,-6.14% (inactive),–,–,inactive,–,inactive,7.41%,inactive,–,–
CN(C)c1ccc(N=NS(=O)(=O)O)cc1,14.4% (inactive) and -3.49% (inactive),49.1%,inactive,–,inactive,inactive,-5.77%,inactive,–,–
